The values below come from the OligoGym collection.
Also: reference of the scale not given here.

For one assay, the target named is PLEKHN1. In words: pooled miR-30 sensor sort-seq; sequence = guide strand. The settings on record: shRNA.
Sequence TAGTGGAAGAGCTTGTTGGCGG displayed a sensor-assay potency score (higher = more potent) of -0.587.
The same measure, in the same setting: the result for TTGAACACACTCAGGAATGGCT reads -0.516; that for TCGCTGGTTCTCCAGGTCCAGG, -2.
The same measure, in the same setting: the result for TGAAATGTGAGTCCTTCCGAGC reads -1.13; that for TGACCGTAGTCCTCGTAGCTGG, -1.04.
Same read-out and setting: in the case of TAGCTGGCGCACACCACGCGGA it was -1.23; in that of TTCTCCTCCAGGTTGATGTGGA, -0.466.
In the case of TTCTTGGAGAGCAAGTAGGGGC, the sensor-assay potency score (higher = more potent) is -0.773.

The next assay addresses PLK1S1. Described as above. The note with it: shRNA.
On to TTTGAGCATAGCATCTTCTTAA, for which the sensor-assay potency score (higher = more potent) is -0.677.
The same measure, in the same setting: the result for TATTCCACTATTGTCATTCAGA reads -0.697; that for TAGTTTTACATATTTCAGCTTA, -0.42.
Same read-out and setting: in the case of TTGGTTTCGAGTATGAGCCTTC it was 0.232; in that of TATTTCAGCTTAACTCTGCATG, -0.461.
The same measure, in the same setting: in the case of TTGAGTCTCATATTCGAGCTTC it was 0.47.
TTCAGATTCACATATTTCCTTC had a sensor-assay potency score (higher = more potent) of -0.129.
Still for that read-out and setting: in the case of TAGATGAAAAACTAGCTTCCGA it was -0.0275.
The same measure, in the same setting: the result for TTGTACTACACAGCTGTCTGTC reads -0.193.
The same measure, in the same setting: in the case of TTTGTCTCGAATGCACCGCTGC it was -0.55.
In turn, TATTCTGAAACTGGTATCGGAG displayed a sensor-assay potency score (higher = more potent) of -0.809.
